{
  "source": "paper PMC7819943",
  "about": "“Rice protein-binding microarrays: a tool to detect cis-acting elements near promoter regions in rice”",
  "note": "In all, about 35,000 sequences were measured (“fluorescence intensity (a.u.)”: median about 10,000, highest 2% from about 52,000 on). The sample holds the highest values, similar sequences and a random draw of the others, so the mix is not that of the screen.",
  "data": [
    {"target": "T1, OsWOX13 (Oryza sativa, UniProt Q5QMM3 1-267)", "T1 sequence": "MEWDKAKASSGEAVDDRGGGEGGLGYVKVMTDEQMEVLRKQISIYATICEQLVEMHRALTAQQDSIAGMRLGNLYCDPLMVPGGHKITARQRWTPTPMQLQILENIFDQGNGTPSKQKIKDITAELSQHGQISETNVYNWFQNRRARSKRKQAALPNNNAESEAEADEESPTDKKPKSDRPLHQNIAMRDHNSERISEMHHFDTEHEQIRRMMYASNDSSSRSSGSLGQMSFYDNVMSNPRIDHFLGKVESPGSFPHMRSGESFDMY", "assay": "protein-binding microarray (RPBM); PBS, 2% BSA, 51.3 ng/ul salmon testes DNA, 50 uM zinc acetate, 200 nM TF, 25 C, 1 h; high values mean tight binding", "conditions": "protein: recombinant; tags: N-terminal polyhistidine and DsRed monomer fusion (pET32a); label: CyDye5-dUTP incorporated in the synthesized complementary strand; 3' TTTTT single-stranded linker to array surface; dsDNA, one strand shown", "how_it_was_run": "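Per-feature fluorescence intensity (arbitrary units), read on an Axon 4000B scanner, is the binding signal. Transcription factors carrying an N-terminal polyhistidine tag and DsRed fusion were expressed in E. coli BL21-CodonPlus and purified on Ni–NTA. A custom Agilent array, made double-stranded by primer extension with Cy5-dUTP and blocked with 2% BSA, was incubated with 200 nM protein in PBS, 2% BSA, salmon testes DNA and 50 µM zinc acetate at 25 °C for 1 h and then washed.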", "values": [
      {"sequence": "ACTGATAACAAAATAATTTATAGGTAAAACTTTTAATATGCGGAGTCACCTAGTGCAG", "binding signal": "7340 fluorescence intensity (a.u.)"},
      {"sequence": "TTACTAGATTTATCATTAAACATACTATCATAATATGCAACGGAGTCACCTAGTGCAG", "binding signal": "6040 fluorescence intensity (a.u.)"},
      {"sequence": "TATATAATTTATTTAATTGGATTTACCAGTTTAAGGGGTTCGGAGTCACCTAGTGCAG", "binding signal": "54300 fluorescence intensity (a.u.)"},
      {"sequence": "TAACCTTAATTAATTGATTAAATTACAAATATTCTAGCCCCGGAGTCACCTAGTGCAG", "binding signal": "44000 fluorescence intensity (a.u.)"},
      {"sequence": "GTGATTTTGTTAAACTTAGGCTGCTTGTTTCATCAATTGCCGGAGTCACCTAGTGCAG", "binding signal": "3740 fluorescence intensity (a.u.)"},
      {"sequence": "AACTTGAAACAATTTGATTTTGACTAAAGTCAAAACGTCTCGGAGTCACCTAGTGCAG", "binding signal": "4710 fluorescence intensity (a.u.)"},
      {"sequence": "ACGAATCTAATGAGCCTAATTAATCCATGATTAGCCTATGCGGAGTCACCTAGTGCAG", "binding signal": "21200 fluorescence intensity (a.u.)"},
      {"sequence": "TGCTTAATTAATTATGTGCTAATGAGGTCTTTCATTTTACCGGAGTCACCTAGTGCAG", "binding signal": "56100 fluorescence intensity (a.u.)"},
      {"sequence": "AAAATAGTTAATACTCAATTAATCATGAGCTAATGGCTCACGGAGTCACCTAGTGCAG", "binding signal": "9240 fluorescence intensity (a.u.)"},
      {"sequence": "GTTGAATGTTTTGTATGATTTGAACCTGAAAACTGCATGACGGAGTCACCTAGTGCAG", "binding signal": "7380 fluorescence intensity (a.u.)"},
      {"sequence": "CCCAAACGCCCTGAAATCAAATTGAATATTCCAATTTGCACGGAGTCACCTAGTGCAG", "binding signal": "4630 fluorescence intensity (a.u.)"},
      {"sequence": "TCTCTTACTCTTGTTGATTGACACCGGTCATCAGTAGTTCCGGAGTCACCTAGTGCAG", "binding signal": "43200 fluorescence intensity (a.u.)"},
      {"sequence": "ATGTATTTAATTATAGATTTAATAAAATTAATCTAGTGTTCGGAGTCACCTAGTGCAG", "binding signal": "17500 fluorescence intensity (a.u.)"},
      {"sequence": "GTAGCAAATTTACAAATTTGCAGGGCTAGCTGTTGCGGTGCGGAGTCACCTAGTGCAG", "binding signal": "11100 fluorescence intensity (a.u.)"},
      {"sequence": "TATGGTTAATTATGTATTTATCGACAACGGGATGTTCGTACGGAGTCACCTAGTGCAG", "binding signal": "15000 fluorescence intensity (a.u.)"},
      {"sequence": "GCTGATTGATTCATTCTGATCTGAACATATAGACAACCATCGGAGTCACCTAGTGCAG", "binding signal": "54700 fluorescence intensity (a.u.)"},
      {"sequence": "CCCTTAATTAATTAAAACCGGTCACAGTATGTCCTTTAATCGGAGTCACCTAGTGCAG", "binding signal": "41300 fluorescence intensity (a.u.)"},
      {"sequence": "TTGACTTAAATTATAATTTTAAACCATATATTATAATTGGCGGAGTCACCTAGTGCAG", "binding signal": "31400 fluorescence intensity (a.u.)"},
      {"sequence": "CCAAATGATTAATTTGGAGGACTTATTTGGACGTTTTGAACGGAGTCACCTAGTGCAG", "binding signal": "42300 fluorescence intensity (a.u.)"},
      {"sequence": "TTCATAATTAGCACATGTTTACTGTGGTATCACATGGACTCGGAGTCACCTAGTGCAG", "binding signal": "25200 fluorescence intensity (a.u.)"},
      {"sequence": "CTTTATAAATTGTGTCATCTACTCATGTGTGGTAGGTCAACGGAGTCACCTAGTGCAG", "binding signal": "5450 fluorescence intensity (a.u.)"},
      {"sequence": "TGTTAATTATGCCCTCGGTCCAATTGTGATATTCTGTTGACGGAGTCACCTAGTGCAG", "binding signal": "38300 fluorescence intensity (a.u.)"},
      {"sequence": "ACGTTTAATATTTATAATTAATTTTCAAACATCCGATGTGCGGAGTCACCTAGTGCAG", "binding signal": "19300 fluorescence intensity (a.u.)"},
      {"sequence": "CCTCCTCATCATGGCTTAATTAATTAATACTCCTAGCTGCCGGAGTCACCTAGTGCAG", "binding signal": "29000 fluorescence intensity (a.u.)"},
      {"sequence": "AGTAAATTGGTGTATGATTAGATTAACATGTTAAATGTATCGGAGTCACCTAGTGCAG", "binding signal": "53500 fluorescence intensity (a.u.)"},
      {"sequence": "ATTTAATAGTATTAAACGTAGATTACTGATAAAACCTATTCGGAGTCACCTAGTGCAG", "binding signal": "4260 fluorescence intensity (a.u.)"},
      {"sequence": "CTATCATATTGACAGCTTTGTAATTGCTTTTGACAGGTTCCGGAGTCACCTAGTGCAG", "binding signal": "26400 fluorescence intensity (a.u.)"},
      {"sequence": "TTGCATGTTTGTGGATTGATACATTAGATATTGATCTATCCGGAGTCACCTAGTGCAG", "binding signal": "3540 fluorescence intensity (a.u.)"},
      {"sequence": "TTTGACAAATTTGACAACTCCTCTAGCTCCCACTGCTACTCGGAGTCACCTAGTGCAG", "binding signal": "38200 fluorescence intensity (a.u.)"},
      {"sequence": "CTTTAAAATTAATTAAATTTGAAAATTAGTAACGAGGGGACGGAGTCACCTAGTGCAG", "binding signal": "26700 fluorescence intensity (a.u.)"},
      {"sequence": "GGTTAATTTGACATAAACAGCGTCAGAAATGTAGTTCATGCGGAGTCACCTAGTGCAG", "binding signal": "57900 fluorescence intensity (a.u.)"},
      {"sequence": "AATATTAGTATTAATTGATAAAAGTTCGTCACGCGAGTTACGGAGTCACCTAGTGCAG", "binding signal": "18200 fluorescence intensity (a.u.)"},
      {"sequence": "CTGCCTGTAAATTTCTGTGATTTGATGTTTGCCTCTGTTGCGGAGTCACCTAGTGCAG", "binding signal": "11300 fluorescence intensity (a.u.)"},
      {"sequence": "GCGAAATTAATCTTTTGGTTGTTTCTACCTTTGCTCTGATCGGAGTCACCTAGTGCAG", "binding signal": "5540 fluorescence intensity (a.u.)"},
      {"sequence": "GATGATTGATTGGGTTGGTTGGAACGTGCGATGGAATGATCGGAGTCACCTAGTGCAG", "binding signal": "65400 fluorescence intensity (a.u.)"},
      {"sequence": "GAAATGGGCCTAATTGTCGGTCACATACCGAGTAAATGGGCGGAGTCACCTAGTGCAG", "binding signal": "4300 fluorescence intensity (a.u.)"},
      {"sequence": "CTGATGATTCACCCATGATCGATTGCTCGATCCGTTTAAGCGGAGTCACCTAGTGCAG", "binding signal": "3710 fluorescence intensity (a.u.)"},
      {"sequence": "CTGTTCACACGGATTGATCATTGATGGATCCATGCTGATGCGGAGTCACCTAGTGCAG", "binding signal": "9220 fluorescence intensity (a.u.)"},
      {"sequence": "CAAATAATTATTATACTTTGTCATGTCATATAAACTATATCGGAGTCACCTAGTGCAG", "binding signal": "17900 fluorescence intensity (a.u.)"},
      {"sequence": "TCATGTCATAAATTAAATTATTTGAAATTATTTGGTACAGCGGAGTCACCTAGTGCAG", "binding signal": "13900 fluorescence intensity (a.u.)"},
      {"sequence": "TATGATTGATTGGAGGGATCAATTAATTACTCATTCTCCACGGAGTCACCTAGTGCAG", "binding signal": "64700 fluorescence intensity (a.u.)"},
      {"sequence": "CCGCGATTACAATTAGCGCCGGATTAACCCTGCAATTAGCCGGAGTCACCTAGTGCAG", "binding signal": "20500 fluorescence intensity (a.u.)"}
    ]}
  ]
}
